# Laboratory results as given in PubChem BioAssay AID1159580 (chemical genetic matrix, 2015).
# Where “and” joins values, the source holds several entries; their conditions need not be identical. Identical values can stand only once. The whole screen tested about 5,500 compounds, of which about 2,000 (36%) were called active. Inconclusive results (about 18%) are left out. The list shows a part of the results. A number with no mark means an inactive call. Rule as the data show it: active = normalized growth mostly below about 0.91 (no sharp cut-off); inconclusive = no clear call, values can overlap the other calls; inactive = mostly above about 0.92.
# Test: chemical genetic growth profiling, strain panel (AID 1159580);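 also: tested at 20 µM; growth read once vehicle control cultures reached saturation at 30 °C; 1 = growth at the plate median or of vehicle wells; lower values mean less growth of the strain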
# Conditions: S. cerevisiae deletion strains, growth OD
structure (smiles),measurement,setting,value
COC(=O)[C@@]1(C)CCC[C@]2(C)c3ccc(O)c(C(C)C)c3CCC12 (stereo not given in full),normalized growth,"locus YAL021C, strain ccr4, active compounds read low",1.08
same,normalized growth,"locus YAL026C, strain drs2, active compounds read low",0.929
same,normalized growth,"locus YAL030W, strain snc1, active compounds read low",0.85 (active)
same,normalized growth,"locus YBL061C, strain skt5, active compounds read low",0.617 (active)
same,normalized growth,"locus YBR009C, strain hhf1, active compounds read low",0.364 (active)
same,normalized growth,"locus YBR021W, strain FUR4, active compounds read low",0.646 (active)
same,normalized growth,"locus YBR023C, strain chs3, active compounds read low",0.793 (active)
same,normalized growth,"locus YBR171W, strain sec66, active compounds read low",0.946
same,normalized growth,"locus YBR229C, strain ROT2, active compounds read low",0.875 (active)
same,normalized growth,"locus YBR231C, strain swc5, active compounds read low",0.705 (active)
same,normalized growth,"locus YBR279W, strain paf1, active compounds read low",0.941
same,normalized growth,"locus YCL011C, strain gbp2, active compounds read low",0.652 (active)
same,normalized growth,"locus YCL016C, strain dcc1, active compounds read low",0.847 (active)
same,normalized growth,"locus YCL029C, strain bik1, active compounds read low",0.804 (active)
same,normalized growth,"locus YCL069W, strain vba3, active compounds read low",0.977
same,normalized growth,"locus YCR088W, strain abp1, active compounds read low",0.971
same,normalized growth,"locus YDL005C, strain med2, active compounds read low",0.944
same,normalized growth,"locus YDL035C, strain GPR1, active compounds read low",0.912
same,normalized growth,"locus YDL040C, strain nat1, active compounds read low",0.928 (active)
same,normalized growth,"locus YDL074C, strain BRE1, active compounds read low",0.174 (active)
same,normalized growth,"locus YDL101C, strain DUN1, active compounds read low",0.894 (active)
same,normalized growth,"locus YDL185W, strain tfp1, active compounds read low",0.956
same,normalized growth,"locus YDL192W, strain arf1, active compounds read low",0.344 (active)
same,normalized growth,"locus YDR001C, strain nth1, active compounds read low",0.978
same,normalized growth,"locus YDR069C, strain doa4, active compounds read low",0.89 (active)
same,normalized growth,"locus YDR101C, strain arx1, active compounds read low",0.782 (active)
same,normalized growth,"locus YDR137W, strain rgp1, active compounds read low",0.134 (active)
same,normalized growth,"locus YDR159W, strain sac3, active compounds read low",0.29 (active)
same,normalized growth,"locus YDR162C, strain NBP2, active compounds read low",0.595 (active)
same,normalized growth,"locus YDR195W, strain ref2",0.189 (active)
same,normalized growth,"locus YDR297W, strain sur2, active compounds read low",0.566 (active)
same,normalized growth,"locus YDR318W, strain mcm21, active compounds read low",0.788 (active)
same,normalized growth,"locus YDR334W, strain swr1, active compounds read low",0.998
same,normalized growth,"locus YDR335W, strain msn5, active compounds read low",0.965
same,normalized growth,"locus YDR388W, active compounds read low",0.942
same,normalized growth,"locus YDR392W, strain spt3, active compounds read low",0.283 (active)
same,normalized growth,"locus YDR502C, strain sam2, active compounds read low",0.773 (active)
same,normalized growth,"locus YEL003W, strain gim4, active compounds read low",0.929
same,normalized growth,"locus YEL037C, strain rad23, active compounds read low",0.988
same,normalized growth,"locus YEL061C, strain CIN8 (second series), active compounds read low",0.981
same,normalized growth,"locus YEL061C, strain CIN8, active compounds read low",0.803 (active)
same,normalized growth,"locus YER015W, strain faa2, active compounds read low",0.793 (active)
same,normalized growth,"locus YER016W, strain bim1, active compounds read low",0.825 (active)
same,normalized growth,"locus YER110C, active compounds read low",1
same,normalized growth,"locus YER111C, strain swi4, active compounds read low",0.995
same,normalized growth,"locus YER155C, strain BEM2 (second series), active compounds read low",0.891
same,normalized growth,"locus YER155C, strain BEM2, active compounds read low",0.128 (active)
same,normalized growth,"locus YER167W, strain BCK2, active compounds read low",0.796 (active)
same,normalized growth,"locus YFR010W, strain ubp6, active compounds read low",0.952
same,normalized growth,"locus YGL078C, strain dbp3, active compounds read low",0.935
same,normalized growth,"locus YGL086W, strain mad1, active compounds read low",0.729 (active)
same,normalized growth,"locus YGL167C, strain pmr1, active compounds read low",0.374 (active)
same,normalized growth,"locus YGL173C, strain kem1, active compounds read low",0.832 (active)
same,normalized growth,"locus YGL227W, strain vid30, active compounds read low",0.97
same,normalized growth,"locus YGL240W, strain doc1, active compounds read low",0.772 (active)
same,normalized growth,"locus YGL248W, strain PDE1, active compounds read low",0.828 (active)
same,normalized growth,"locus YGL253W, strain hxk2, active compounds read low",0.951
same,normalized growth,"locus YGR135W, strain pre9, active compounds read low",0.957
same,normalized growth,"locus YGR252W, strain gcn5, active compounds read low",0.781
same,normalized growth,"locus YHR013C, strain ard1, active compounds read low",1.01
same,normalized growth,"locus YHR027C, strain rpn1, active compounds read low",0.499 (active)
same,normalized growth,"locus YHR030C, strain SLT2, active compounds read low",0.493 (active) and 0.19 (active)
same,normalized growth,"locus YHR079C, strain IRE1 (second series), active compounds read low",0.927
same,normalized growth,"locus YHR079C, strain IRE1, active compounds read low",0.502 (active)
same,normalized growth,"locus YHR094C, strain hxt1, active compounds read low",0.897 (active)
same,normalized growth,"locus YHR129C, strain ARP1, active compounds read low",0.518 (active)
same,normalized growth,"locus YHR142W, strain chs7, active compounds read low",0.875 (active)
same,normalized growth,"locus YHR200W, strain rpn10, active compounds read low",0.871 (active)
same,normalized growth,"locus YIL066C, strain RNR3, active compounds read low",0.65 (active)
same,normalized growth,"locus YIL073C, strain SPO22, active compounds read low",1.07
same,normalized growth,"locus YIL125W, strain kgd1, active compounds read low",0.693 (active)
same,normalized growth,"locus YIR030C, strain dcg1, active compounds read low",0.954
same,normalized growth,"locus YJL092W, strain hpr5, active compounds read low",0.979
same,normalized growth,"locus YJL095W, strain BCK1 (second series), active compounds read low",0.689 (active)
same,normalized growth,"locus YJL095W, strain BCK1, active compounds read low",0.277 (active) and 0.318 (active)
same,normalized growth,"locus YJL115W, strain asf1, active compounds read low",0.976
same,normalized growth,"locus YJL129C, strain trk1, active compounds read low",0.593 (active)
same,normalized growth,"locus YJL134W, strain LCB3, active compounds read low",0.815 (active)
same,normalized growth,"locus YJL154C, strain vps35, active compounds read low",0.981
same,normalized growth,"locus YJL164C, strain tpk1, active compounds read low",0.78 (active)
same,normalized growth,"locus YJL166W, strain qcr8, active compounds read low",0.563 (active)
same,normalized growth,"locus YJL168C, strain set2, active compounds read low",1
same,normalized growth,"locus YJL187C, strain SWE1 (second series), active compounds read low",0.638 (active)
same,normalized growth,"locus YJL187C, strain SWE1, active compounds read low",0.73 (active)
same,normalized growth,"locus YJR043C, strain POL32, active compounds read low",0.955
